This is a sample that favours compounds with a hit; in the whole collection about 8% have one here.
HT1080NT lethal – kills 2HG-producing HT-1080-NT fibrosarcoma cells; Potency, µM (highest dose often 46.1 µM), without a hit: at the highest dose activity, negative = less viability, actives largely listed as cytotoxic; HT-1080-NT fibrosarcoma viability, CellTiter-Glo ATP luminescence, 48 h; 360,000 compounds, 1.6% hits; AID 686970;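 further: NT is the 2HG producing partner of a matched IDH1 knockdown line; 0% = DMSO-treated cells and -100% = media-only wells without cells; nearly all actives have a fitted effect of over 55% in size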
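Compounds were tested in concentration-response format on HT-1080-NT cells for 48 hours at 37 degrees C. Cell viability came from CellTiter-Glo luminescence; curves were classified by r2, response magnitude and activity.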
KB-V1 MDR tox – kills drug-selected multidrug resistant KB-V1 cells | Potency, µM (top dose mostly 46.1 µM), usual class: cytotoxic | KB-V1 MDR cells viability, CellTiter-Glo, 72 h | 400,000 compounds, 3.4% hits; further: on the % scale 0 is the no-effect control and ±100 the full control effect; nearly all actives have a fitted effect of over 60% in size
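Cells of the MDR subline KB-V1 are plated, dosed with compound at multiple concentrations, and incubated 72 h at 37 degrees C; CellTiter-Glo is then added and luminescence read after 10 min.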
MCF10A rerep – DNA re-replication induction in MCF 10a cells; 350,000 compounds, 2.9% hits; Potency, µM (doses to about 46.1 µM), for the others: top-dose activity, positive = re-replication, usual class: activators; MCF 10A DNA re-replication, Hoechst nuclear intensity, 48 h; further: % of control where 0% means no effect; nearly all actives have a fitted effect of over 50% in size
KB-3-1 cytotox – KB-3-1 parental cell cytotoxicity; KB-3-1 viability, CellTiter-Glo ATP luminescence, 72 h; Potency, µM (doses to about 46.1 µM), usual class: cytotoxic; 400,000 compounds, 1.4% hits; further: on the % scale 0 is the no-effect control and ±100 the full control effect; nearly all actives have a fitted effect of over 60% in size
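Screening of KB-3-1 cells (DMEM, 10% FBS, phenol-red free) ran from lowest to highest compound concentration; after 72 h at 37 °C viability was read luminescently and curves fitted.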
SW480 rereplic – DNA re-replication induction in SW480 cells; Potency, µM (titrated, usually from 46.1 µM), without a hit: at the highest dose re-replication activation, most hits filed as activators; SW480 DNA re-replication, Hoechst DNA content imaging, 48 h; 340,000 compounds, 1.8% hits; further: % of control where 0% means no effect; nearly all actives have a fitted effect of over 55% in size
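Hoechst fluorescence of nuclei (405 nm excitation, 500-530 nm emission) measured by plate-scanning imager after 48 hr compound exposure at 37 C; re-replication scored as increased number of nuclei with elevated intensity.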
HT1080 IDH1KD tx – toxicity to HT-1080 IDH1 knockdown cells (counter line) | HT-1080 IDH1 knockdown viability, ATP luminescence, 48 h | 360,000 compounds, 2% hits | Potency, µM (titrated, usually from 46.1 µM), without a hit: at the top dose activity, negative = toxicity, most hits filed as cytotoxic;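 further: 0% = DMSO wells and -100% = cell-free medium wells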
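IDH1KD HT-1080 cells, 750/well, RPMI + 5% FBS; compound pinned after 2 h settling; 48 h, 37 °C; CellTiter-Glo luminescence; % activity normalised to DMSO and no-cell wells; curves fitted, classed by r2 and efficacy.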
The depositor's hits bear a star; i = inactive; u = inconclusive; x = no result shown; ! = not confirmed by another sample; [ ] = remark or other dose. The call rests on the fitted dose curve; in most records, active means well fitted curve in the direction sought with a large enough effect; inconclusive means small, poorly fitted or top-dose-only effect, or another doubt; inactive means no such curve, though single readings can be large; an effect the other way counts as inactive or inconclusive. Potency means the concentration at half of the fitted maximal effect.

SMILES	HT1080NT lethal	KB-V1 MDR tox	MCF10A rerep	KB-3-1 cytotox	SW480 rereplic	HT1080 IDH1KD tx
COc1ccc(CCNC(=S)NCc2ccc(Cl)c(Cl)c2)cc1OC	u	i	13µM*	i	1%	u
O=C(C1CCCN(S(=O)(=O)c2ccccc2)C1)N1CCCCCC1 (stereo not given)	0%	i	29%	i	0.52µM*!	-1%
O=C(Nc1cc(-c2ccccc2)[nH]n1)c1ccccc1	-28%	u	u	u	9.2µM*	u
COc1cc(NS(=O)(=O)c2ccc(C)c(C)c2)c(OC)cc1Cl	-11%	18µM*	u	u	21%	-17%
CNC(=S)N/N=C/c1cc(Br)cc(Br)c1O	u	i	7.3µM*	i	x	23µM*
COc1ccc(Sc2nc(-c3ccccn3)ncc2OC)cc1	u	u	u	i	9.2µM*	u
CN(C)c1ccc(/C=N/NC(=O)c2ccccc2Cl)cc1	12µM*	u	21µM*	u	2.6µM*	8.2µM*
COc1ccc(C(=O)CC(=O)Nc2ccc([N+](=O)[O-])cc2)cc1	u	i	u	i	-2%	u
O=C(c1ccc(CN2CCc3ccccc3C2)cc1)N1CCN(c2ccc(F)cc2)CC1	-5%	u	7.3µM*	u	-10%	-13%
O=C(CSCc1ccccc1)N1CCN(c2cccc(C(F)(F)F)c2)CC1	-14%	i	-1%	i	7%	-21%
CCOC(=O)c1cc2c(=O)n3ccccc3nc2n(CC2CCCO2)c1=NC(=O)c1cccc(C)c1 (stereo not given)	x	u	x	i	x	x
COc1ccccc1NS(=O)(=O)c1ccc(-c2cc(C)no2)s1	u	u	17%	7.3µM*	-6%	u
CCOC(=O)c1[nH]c(C)c(CCC(=O)Nc2c(C)cc(C)cc2C)c1C	x	i	x	i	x	x
COc1cc2oc3cc(C#Cc4ccc(N)cc4)ccc3c(=O)c2cc1OC	-19%	i	9.2µM*	i	9.2µM*	-14%
CC(C)COc1ccc(CN=C(N)N=C(N)N)cc1Cl	u	i	u	13µM*	-8%	u
O=C(Cc1ccc2c(c1)OCO2)NN=Cc1ccc([N+](=O)[O-])o1	-12%	23µM*	u	i	18µM*	-21%
CN(CC(=O)Nc1cccc(F)c1)CC(=O)Nc1cccc2ccccc12	-16%	i	-7%	u	0%	-3%
CCn1c(SCC(=O)NC2CC2)nnc1C(C)Oc1ccccc1 (stereo not given)	-3%	i	2%	i	21µM*	12%
O=C(CCc1ccccc1)NC(NC(=S)Nc1ccc(Br)cc1)C(Cl)(Cl)Cl (stereo not given)	18µM*	i	-4%	i	-2%	u
Cn1nnnc1Sc1ncnc2scc(Br)c12	x	i	3.7µM*	i	4.6µM*	x
O=C(NCCOc1ccc(F)cc1)c1ccccc1SCc1ccccc1	-6%	u	u	i	-11%	-5%
Cc1ccc(NC(=O)c2cccc(NC(=O)/C=C/c3ccco3)c2)cc1C	-4%	u	u	u	4%	-23%
COc1ccc(-c2oc3ncn4nc(COc5cccc(C)c5C)nc4c3c2-c2ccc(OC)cc2)cc1	x	i	x	i	x	x
COc1cnc(-c2ccccn2)nc1Sc1ccc(Cl)cc1	4%	u	15µM*	u	21µM*	-2%
COc1ccc(-c2cc(=O)c3ccccc3s2)cc1	-7%	15µM*	-13%	i	-23%	-5%
SMILES	HT1080NT lethal	KB-V1 MDR tox	MCF10A rerep	KB-3-1 cytotox	SW480 rereplic	HT1080 IDH1KD tx
COCc1cc(=O)[nH]c(/N=C(\N)Nc2cccc(C)c2)n1	-4%	u	-184%[0.0737 µM]	i	6%	-1%
Cc1ccc(SCC(=O)OCC(=O)NCCNC(=O)COC(=O)CSc2ccc(C)c(C)c2)cc1C	2%	i	13%	0.0052µM*	-1%	3%
O=C(CN1C(=O)/C(=C\c2ccccc2Br)Oc2ccccc21)NCCCN1CCOCC1	-15%	i	8%	i	-4%	-6%
C=CCOC(=O)C(C#N)c1nc2ccccc2nc1N1CCN(Cc2ccc3c(c2)OCO3)CC1 (stereo not given)	-2%	23µM*	7%	i	3%	-3%
CCOC(=O)c1ccccc1Nc1cn(C(C)=O)c2ccccc12	u	i	u	5.8µM*	u	u
COc1ccc(Nc2nc(-c3sc(C)nc3C)cs2)c(OC)c1	u	u	u	7.3µM*	21µM*	16µM*
Cc1ccc(Nc2nc(Cl)c(C=O)s2)cc1Cl	18µM*	i	18µM*	u	u	u
Cc1ccc(-c2cc(=O)c3cc(C)ccc3[nH]2)cc1	u	u	u	9.2µM*	21µM*	21µM*
N=c1oc2cc(O)ccc2cc1C(=O)Nc1ccc(F)cc1	-2%	i	9.2µM*	u	8.2µM*	-9%
COc1ccc2c(c1)[N+](C)(C)C(C)(C)C=C2C	0%	i	14%	i	-3%	2%
COc1cccc(CNC(=O)CCC2CCCN(C(=O)CCn3cncn3)C2)c1 (stereo not given)	-1%	i	-5%	i	-5%	0%
Cc1cc(OCC(=O)N2CCC(c3nc4ccccc4s3)CC2)ccc1Cl	x	u	x	i	x	x
O=C(/C=C/c1ccc2c(c1)OCO2)Nc1cccnc1	u	i	u	8.2µM*	2%	u
Cc1ccc(S(=O)(=O)Nc2ccc(N3CCCCC3)cc2)cc1	-12%	i	11%	i	17%	-12%
CCCc1nnc(NC(=O)Nc2ccccc2OC)s1	2%	18µM*	0%	i	1%	12%
COc1cc(OC)c(NC(=O)NCc2ccc3c(c2)CCN3C(=O)c2ccccc2)cc1Cl	x	i	x	i	x	x
COc1ccc([N+](=O)[O-])cc1/C=N/NC(=O)c1nonc1N	u	i	16µM*	i	18µM*	-28%
CCN1C(=O)c2ccccc2S(=O)(=O)c2ccc(C(=O)NCc3ccccc3OC)cc21	x	i	x	i	x	x
O=C(Nc1cccc(S(=O)(=O)N2CCCC2)c1)c1cccc(S(=O)(=O)N2CCOCC2)c1	-4%	i	4%	i	-8%	7%
COc1ccc(NS(=O)(=O)c2ccc(NC(=O)c3ccccn3)cc2)cc1	-3%	i	15%	i	-12%	-5%

Screening data as filed in PubChem BioAssay.
